BAZ2B inh – qHTS Assay for Inhibitors of BAZ2B | AlphaScreen BAZ2B-H3K14Ac peptide displacement | hit rate 4.4% among 360,000 | AID 504333, 2011 | Potency, µM (top dose mostly 114 µM), for the others: at the highest dose activity change, negative = inhibition, hits mostly inhibitors; further: on the % scale 0 is the no-effect control and ±100 the full control effect; nearly all actives have a fitted effect of over 60% in size
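BAZ2B 50 nM plus b-H3(5-23)K14Ac 50 nM, PBS pH 7.4/0.01% Tween-20, 30 min RT; compound added (max 110 uM), 30 min RT; streptavidin donor/Ni-chelate acceptor beads 10 ug/mL final, 20 min dark; AlphaScreen read.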
JMJD2A Tudor – qHTS Assay for Inhibitors of JMJD2A-Tudor Domain | Lysine-specific demethylase 4A (Homo sapiens), O75164 | AlphaScreen JMJD2A-Tudor / H3K4me3 peptide binding | Potency, µM (series often up to 114 µM), for inactives: top-dose activity change, negative = inhibition, most hits filed as inhibitors | hit rate 4.4% among 390,000 | AID 504339, 2011; further: on the % scale 0 is the no-effect control and ±100 the full control effect; nearly all actives have a fitted effect of over 50% in size
GLS inh – qHTS for Inhibitors of Glutaminase (GLS). AID 624170, 2012. Potency, µM (top dose mostly 45.5 µM), for inactives: at the highest dose activity change, negative = inhibition, actives largely listed as inhibitors. GLS enzymatic activity, qHTS titration. hit rate 0.21% among 410,000; further: on the % scale 0 is the no-effect control and ±100 the full control effect
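hKGA; 45 mM KH2PO4 pH 8.2 + 0.02% Tween-20; cpd via pin tool; 1 mM Gln soln; GluOx/HRP/Amplex Red; RT 30 min; fluor. t0 & final.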
HP1b chromo inh – HTS for Inhibitors of HP1-beta Chromodomain Interactions with Methylated Histone Tails | AlphaScreen HP1-beta / biotin-H3K9me3 peptide binding | Potency, µM (series often up to 114 µM), for inactives: at the highest dose activity change, negative = inhibition, usual class: inhibitors | hit rate 0.56% among 390,000; further: nearly all actives have a fitted effect of over 70% in size
Target sequence (P83916 whole entry, looked up): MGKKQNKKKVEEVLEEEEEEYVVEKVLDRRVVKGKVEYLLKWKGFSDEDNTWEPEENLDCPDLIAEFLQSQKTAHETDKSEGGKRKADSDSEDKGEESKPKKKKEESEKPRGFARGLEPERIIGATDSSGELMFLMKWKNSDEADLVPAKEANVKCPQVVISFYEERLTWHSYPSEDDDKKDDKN
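AlphaScreen: HP1-beta (50 nM) preformed 30 min with biotin-H3(1-18)K9me3 peptide (50 nM) in PBS pH 7.4, 0.01% Tween-20. Compound added for 30 min at RT, then streptavidin donor/nickel chelate acceptor beads (10 ug/mL) for 30 min.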
L3MBTL1 inh – qHTS Assay for the Inhibitors of L3MBTL1; Lethal(3)malignant brain tumor-like protein 1 (Homo sapiens), Q9Y468; AlphaScreen L3MBTL1–H3K9me1 peptide binding; Potency, µM (series often up to 57.1 µM), without a hit: top-dose activity, negative = inhibition, actives largely listed as inhibitors; hit rate 0.66% among 230,000; further: on the % scale 0 is the no-effect control and ±100 the full control effect; nearly all actives have a fitted effect of over 60% in size
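First, the protein-peptide complex forms for 30 min at room temperature (L3MBTL1 50 nM, biotinylated H3K9me1 peptide 75 nM). Next, compounds are pin-transferred and incubated 30 min. Finally, AlphaScreen beads are added and read after 30 min.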
G9a inh – qHTS Assay for Inhibitors of Histone Lysine Methyltransferase G9a; Histone-lysine N-methyltransferase EHMT2 (Homo sapiens), Q96KQ7; G9a H3K9 monomethylation, AlphaScreen, 2 h; Potency, µM (doses to about 102 µM), for the others: top-dose activity, negative = inhibition, usual class: inhibitors; hit rate 8.8% among 350,000; AID 504332, 2011; further: on the % scale 0 is the no-effect control and ±100 the full control effect; nearly all actives have a fitted effect of over 75% in size
Target sequence (Q96KQ7 913-1193 limits assumed): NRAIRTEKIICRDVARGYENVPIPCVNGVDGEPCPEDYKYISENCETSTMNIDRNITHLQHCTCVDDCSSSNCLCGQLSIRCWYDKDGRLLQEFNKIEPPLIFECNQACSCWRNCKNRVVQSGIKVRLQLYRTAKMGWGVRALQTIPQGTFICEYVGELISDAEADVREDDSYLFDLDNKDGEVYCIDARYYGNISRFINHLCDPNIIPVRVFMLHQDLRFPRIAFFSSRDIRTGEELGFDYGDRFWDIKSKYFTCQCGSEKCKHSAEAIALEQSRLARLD
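Using a bead-based AlphaScreen, monomethylated H3K9 product from 2 h room-temperature reactions (G9a 20 nM, peptide 500 nM, SAM 20 uM) was detected with 0.5 ug/mL rabbit anti-H3K9me1 antibody.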
An asterisk follows results filed as active; ? = inconclusive; · = not tested or not shown; ! = not active in a repeat; [ ] = dose if it differs, or a comment. Compounds with a hit are over-represented: about 10% of the library has one in this group of screens. The call rests on the fitted dose curve; in most records, active means well fitted curve in the direction sought with a large enough effect; inconclusive means small, poorly fitted or top-dose-only effect, or another doubt; inactive means no such curve, though single readings can be large; an effect the other way counts as inactive or inconclusive. Potency means the concentration at half of the fitted maximal effect.

SMILES	BAZ2B inh	JMJD2A Tudor	GLS inh	HP1b chromo inh	L3MBTL1 inh	G9a inh
COc1cccc(C(=O)N2CCN(Cc3ccc(OC)cc3OC)CC2)c1	25.1µM*	12.6µM*	4.3%	?	0.0%	7.94µM*
CCCOc1ccc2c(c1)C(=NN=C(N)N)c1cc(OCCC)ccc1-2	39.8µM*	28.2µM*	3.6%	?	·	?
COC(=O)COc1ccc(NC(=O)C(c2ccccc2)c2ccccc2)cc1	?	-18.7%	-10.2%	-3.5%	?	-1.8%
Cc1cc2c(s1)c1cnn(Cc3c(F)cc(F)cc3F)c(=O)c1n2C	·	-19.2%	·	·	·	·
Cc1ccc(NC(=O)CN2C(=O)S/C(=C\c3cc(C)n(C)c3C)C2=O)cc1	1.6%[57.1 µM]	-19.4%	-6.9%	15.1%	-5.1%	-1.0%
CCCCn1c(SCC(=O)OCC)nc2c1c(=O)[nH]c(=O)n2C	8.3%	-18.3%	-5.9%	-9.7%	8.0%	10µM*
Cc1cc2c(s1)c1cnn(Cc3ccc(Cl)c(Cl)c3)c(=O)c1n2C	·	-30.1%	·	·	·	·
CC(C)(Cc1cccc(CC(C)(C)C(=O)O)c1)C(=O)O	2.5%	-12.4%	-4.2%	62.0%	3.1%	14.3%
Cc1ccc(C)c2nc3sc(C(=O)N4CCCc5ccccc54)c(N)c3cc12	1.3%	-33.6%	2.3%	14.2%	7.6%	?
Cn1c(=O)c2[nH]c(-c3ccccc3Cl)c(O)c2n(C)c1=O	-26.3%	7.3%	22.4µM*	48.6%	-5.8%	44.7µM*
CC1CCC2(CC1)Nc1ccccc1C(=O)N2c1ccccc1 (stereo unspecified)	4.7%	-15.1%	-6.1%	19.1%	·	70.8µM*
Cc1nn2c3c(cnc2c1-c1ccc(Cl)cc1)C(=O)CC(c1ccc(C(C)C)cc1)C3 (stereo unspecified)	-15.4%	5.6%	-2.6%	58.2%	·	7.1%[59 µM]
COc1ccc(N2CCN(c3nc4c(c(=O)n(C)c(=O)n4C)n3Cc3ccccc3)CC2)cc1	44.7µM*	56.2µM*	43.9%	?	·	-49.4%[12.7 µM]
C/C(=C(/CCO)SS/C(CCO)=C(\C)N(C=O)Cc1cnc(C)nc1N)N(C=O)Cc1cnc(C)nc1N	·	·	6.6%	·	·	-27.4%[12.7 µM]
COc1cccc(CNC(=O)c2ccc(NC(=O)N3CCCCc4ccccc43)cc2)c1	0.0%	-18.0%	0.6%	-0.6%	·	-5.5%[59 µM]
CC(=O)N1CCc2c(sc3c2c(=O)n(Cc2ccccc2)c(=O)n3Cc2ccccc2Cl)C1	-30.8%	?	-2.7%	-9.0%	·	?
C=CCN1C(c2ccc(Br)cc2)=CS/C1=C(/C#N)c1nnc(N2CCOCC2)n1-c1ccccc1	?	?	-2.8%	?	-13.8%	?
COc1ccc(CN2CCC(C(=O)N3CCN(c4ccccc4F)CC3)CC2)cc1OC	56.2µM*	0.891µM*	-0.4%	?	-18.6%	?
COc1ccc(NC(=O)c2c(NC(=O)C(F)(F)F)sc3c2CCCCC3)cc1	-36.5%	-34.0%	-0.6%	-7.5%	·	?
CCCCCC(=O)NC(=S)NNC(=O)CC	33.0%	28.2µM*	31.4%	-8.2%	·	?
O=C(Nc1cccc(S(=O)(=O)NC2=NCCCCC2)c1)c1ccc(Cl)cc1	26.4%	-2.8%	-2.3%	35.3%	4.0%	50.1µM*
CCOC(=O)C1CCCN(Cc2ccc(OC)c(OCc3ccccc3)c2)C1 (stereo unspecified)	-38.6%	28.2µM*	0.2%	?	-2.2%	44.7µM*
COc1cccc(/C=N/NC(=O)c2cnccn2)c1O	79.4µM*	-16.9%[11.4 µM]	16.7%	50.6%	?	6.2%
CC12CCC(C/C1=N\N=C1\NC(=O)/C(=C\c3cccc(Br)c3)S1)C2(C)C (stereo unspecified)	-27.8%	?	-13.0%	-14.3%	-7.0%	1.26µM*
O=C1OC(C(=O)Nc2nccs2)Cc2ccccc21 (stereo unspecified)	-38.3%	-21.4%	-0.4%	17.7%	·	-46.8%[59 µM]
SMILES	BAZ2B inh	JMJD2A Tudor	GLS inh	HP1b chromo inh	L3MBTL1 inh	G9a inh
O=C1c2ccccc2NC(c2cc(Br)c3c(c2)OCO3)N1Cc1ccco1 (stereo unspecified)	·	-18.5%[57.1 µM]	·	12.1%[57 µM]	·	·
Cc1cc(C)c(NC(=O)Cn2nnc(-c3nc(-c4ccccc4)no3)c2N)c(C)c1	-2.2%	15.2%	-12.8%	36.3%	·	?
Cc1ccc(NC(=O)c2[nH]cnc2C(=O)NN)cc1	?	?	13.1%	46.0%	?	21.2%
CSC1CCCCC1(O)CSc1nc2c(cc1C#N)CCCC2 (stereo unspecified)	3.4%	20µM*	-2.6%	?	-8.7%	2.51µM*
CCCC(C(=O)Nc1cccc(S(=O)(=O)N2CCCC2)c1)c1ccccc1 (stereo unspecified)	3.8%	4.4%	-12.1%	25.6%	-5.7%	15.8µM*
COc1ccc(C(=O)Nc2nnc(S(=O)(=O)N3CCC(C)CC3)s2)cc1OC	?	?	22.0%	26.1%	·	12.6µM*!
Cc1ccc(NC(=O)CSCC#N)cc1	4.3%	4.6%	0.5%	22.6%	·	50.1µM*
Cc1cc2oc(C(=O)N(Cc3ccc(N(C)C)cc3)CC3CCCO3)c(C)c2cc1C (stereo unspecified)	14.1µM*	12.6µM*!	2.6%	?	·	14.1µM*
Cn1cccc1Cc1nnc(SCC(=O)NCc2ccccc2)n1-c1ccc(F)cc1	?	-33.8%	-1.9%	16.9%	·	50.1µM*
CC1=C(C(=O)OC(C)C)C(c2cccc([N+](=O)[O-])c2)C(C(=O)OC2CN(C(c3ccccc3)c3ccccc3)C2)=C(N)N1 (stereo unspecified)	·	·	1.1%	·	·	-7.1%[12.7 µM]
CCc1ccc(S(=O)(=O)NCc2nc3cccnc3n2Cc2ccccc2Cl)cc1	5.7%	-9.7%	1.5%	27.2%[57 µM]	·	-5.9%[59 µM]
COP(=O)(OC)c1ccc(NCc2cc(O)ccc2O)cc1	·	3.55µM*	?	?	·	·
CN1CCC(N(C)CC(=O)Nc2ccc3c(c2)OC(F)(F)O3)CC1	44.7µM*	2µM*	1.2%	?	-17.8%	·
O=C1c2cccc3c(O)ccc(c23)C(=O)N1c1ccc(Cl)cc1	11.5%	8.9%	16.7%	37.8%	·	44.7µM*
Cc1ccc(Cl)cc1NC(=O)C(C)n1nc(-c2ccccc2)ccc1=O (stereo unspecified)	-14.6%	?	1.1%	1.4%	·	-4.8%[59 µM]
Cn1c(=O)c2c(nc(CN3CCN(Cc4ccccc4)CC3)n2Cc2ccccc2)n(C)c1=O	10.7%	·	·	·	3.6%	-11.5%
CCOc1[nH]c(/N=C/c2ccc(OC)cc2)c(C#N)c1C#N	·	25.1µM*	·	?	·	·
CC1CCc2[nH]nc(C(=O)O)c2C1 (stereo unspecified)	?	31.6µM*	-1.4%	12.6%	1.1%	28.2µM*
Cc1ccc(-c2nc(N3CCCC(C)C3)c3ccccc3n2)cc1 (stereo unspecified)	64.4%	67.5%	-14.1%	107.6%	·	47.0%[59 µM]
